Source: the supplement of paper PMC7695840

Test system: Staphylococcus aureus MW2 (mecA+)
Experiment: normalized DsRed fluorescence (growth of mecA+ strain) (fraction of control range); higher = more growth of mecA+ strain
Details: compound concentration: 150 uM; cefoxitin: subinhibitory; fluorescent label: DsRed
In short: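 In 1536-well plates holding 150 μM compound (1.5% DMSO), a 1:1 mix of pre-induced S. aureus MW2 cells was added at 5 µL/well, in one replicate. One strain carried the gene and DsRed, the other lacked the gene and carried GFP, and the LB held a subinhibitory antibiotic dose chosen daily. Plates stood unshaken for 20 h at 37 °C, 90% humidity, before DsRed (540/590) and GFP (485/520) readings, which were scaled per plate to single-strain control medians, with plates high in untreated ratio and rows above DsRed/GFP 10 dropped.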

| Compound | normalized DsRed fluorescence |
| --- | --- |
| CC(=O)N[C@@H](CS)C(=O)O | 0.653 |
| Nc1nc2[nH]cc(CCc3ccc(C(=O)N[C@@H](CCC(=O)O)C(=O)O)cc3)c2c(=O)[nH]1 | 0.63 |
| CC(C)(O/N=C(\C(=O)N[C@@H]1C(=O)N2C(C(=O)[O-])=C(C[n+]3ccccc3)CS[C@H]12)c1csc(N)n1)C(=O)O | 1.28 |
| CNC1(C)C2CCC(C2)C1(C)C (centres undefined) | 0.669 |
| CCN(CC)CCNC(=O)c1ccc(N)cc1 | 0.696 |
| Cc1oncc1C(=O)Nc1ccc(C(F)(F)F)cc1 | 1.25 |
| CC(C)C(=O)Nc1ccc([N+](=O)[O-])c(C(F)(F)F)c1 | 1.4 |
| CC(C(=O)O)c1cccc(C(=O)c2ccccc2)c1 (centres undefined) | 0.413 |
| CCCCC1C(=O)N(c2ccccc2)N(c2ccc(O)cc2)C1=O (centres undefined) | 0.377 |
| CC1(C)S[C@@H]2[C@H](NC(=O)[C@H](C(=O)O)c3ccsc3)C(=O)N2[C@H]1C(=O)O | 0.864 |
| CCCCCCCCCC(=O)N[C@@H](Cc1c[nH]c2ccccc12)C(=O)N[C@H](CC(N)=O)C(=O)N[C@@H](CC(=O)O)C(=O)N[C@@H]1C(=O)NCC(=O)N[C@@H](CCCN)C(=O)N[C@@H](CC(=O)O)C(=O)N[C@H](C)C(=O)N[C@@H](CC(=O)O)C(=O)NCC(=O)N[C@H](CO)C(=O)N[C@@H]([C@H](C)CC(=O)O)C(=O)N[C@@H](CC(=O)c2ccccc2N)C(=O)O[C@@H]1C [Daptomycin] | 0.064 |
| OC[C@H]1O[C@H]([S-])[C@H](O)[C@@H](O)[C@@H]1O.[Au+] | 0.538 |
| CN(C)CCCOc1nn(Cc2ccccc2)c2ccccc12 | 1.11 |
| C[C@H](CS)C(=O)N1CCC[C@H]1C(=O)O | 0.842 |
| O=P(O)(O)C(O)(Cc1cccnc1)P(=O)(O)O [Risedronic acid (Actonel)] | 0.671 |
| CCN(CC)CCNC(=O)c1cc(S(C)(=O)=O)ccc1OC | 0.945 |
| CCCc1nn(C)c2c(=O)[nH]c(-c3cc(S(=O)(=O)N4CCN(C)CC4)ccc3OCC)nc12 | 0.655 |
| CNC(C)C1CCC(N)C(OC2C(N)CC(N)C(OC3OCC(C)(O)C(NC)C3O)C2O)O1 (centres undefined) | 0.522 |
| C[C@@H]1C[C@H]2[C@@H]3C[C@H](F)C4=CC(=O)C=C[C@]4(C)[C@@]3(F)[C@@H](O)C[C@]2(C)[C@@]1(O)C(=O)CO | 0.847 |
| Nc1ccc(S(=O)(=O)Nc2nccs2)cc1 | 1.4 |
| CN(C)CC[C@@H](c1ccc(Cl)cc1)c1ccccn1 | 0.588 |
| Fc1ccc([C@@H]2CCNC[C@H]2COc2ccc3c(c2)OCO3)cc1 | 1.15 |
| O[C@H]1[C@H](O)[C@@H](O)[C@H](O)[C@@H](O)[C@H]1O | 0.698 |
| N=C(N)NC(=O)c1nc(Cl)c(N)nc1N | 0.971 |
